Sampled rows, rich in hits. Any-hit rate of the full collection: about 5.7%.
DRD3 antagonist: qHTS of D3 Dopamine Receptor Antagonist: qHTS; hit rate 2.5% among 360,000; max response, negative = inhibition, %; D3R cells, DiscoveRx beta-arrestin luminescence, antagonist mode; active compounds read low; D(3) dopamine receptor (Homo sapiens), P35462; in the data active means max response below about -50%; inconclusive means no clear call, values can overlap the other calls; further: on the % scale 0 is the no-effect control and ±100 the full control effect
Target sequence (P35462 whole entry, looked up): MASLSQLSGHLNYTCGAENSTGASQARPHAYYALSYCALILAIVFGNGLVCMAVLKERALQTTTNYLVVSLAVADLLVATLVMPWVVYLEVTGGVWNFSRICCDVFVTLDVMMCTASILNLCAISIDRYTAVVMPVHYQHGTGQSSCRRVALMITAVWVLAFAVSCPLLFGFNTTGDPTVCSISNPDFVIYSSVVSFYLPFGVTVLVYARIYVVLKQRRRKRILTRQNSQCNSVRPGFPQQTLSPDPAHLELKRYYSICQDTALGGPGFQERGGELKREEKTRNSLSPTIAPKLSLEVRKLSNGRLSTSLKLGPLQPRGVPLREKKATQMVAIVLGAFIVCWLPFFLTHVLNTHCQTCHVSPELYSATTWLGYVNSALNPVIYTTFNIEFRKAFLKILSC
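Cells plated overnight at 1500 cells/well, then exposed to library compounds with dopamine controls for 90 minutes at 37 degrees C. DiscoveRx reagent added for 30–60 minutes at room temperature; luminescence read, quantitative HTS format.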
GLP1R ag: qHTS of GLP-1 Receptor Agonists | Glucagon-like peptide 1 receptor (Homo sapiens), P43220 | HEK293 GLP-1R CRE-luciferase, luminescence, 4-6 h; cells express a hypersensitive GLP-1R form | Potency, µM (top dose mostly 45.6 µM), inactives show top-dose activation, usual class: activators | hit rate 0.007% among 380,000; further: potency means the concentration at half of the fitted maximal effect; % of control where 0% means no effect
GLP1R cytotox: qHTS of GLP-1 Receptor Inverse Agonists: Cytotox Screen. HEK293 cAMP-luciferase reporter cells, luminescence, 24 h. Potency, µM (highest dose often 38.3 µM), without a hit: at the highest dose activity change, negative = inhibition, most hits filed as inhibitors. hit rate 0.13% among 410,000. AID 624418, 2012;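 further: loss of luciferase light is scored as toxicity; potency means the concentration at half of the fitted maximal effect; on the % scale 0 is the no-effect control and ±100 the full control effect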
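A 23 nL compound transfer followed 12 hours of cell culture at 37 deg C; exposure then lasted 24 hr. Luciferase assay detection reagent was dispensed and plates read for luminescence after a 12 min room-temperature wait.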
ClpP mod: qHTS Assay for Activators of ClpP. ATP-dependent Clp protease proteolytic subunit (Bacillus subtilis (strain 168)), P80244. hit rate 1.9% among 340,000. purified B. subtilis ClpP, FRET peptide cleavage, 20 min. Potency, µM (highest dose often 57.5 µM), inactives show at the highest dose activity change, negative = active; active means well fitted falling curve with a large enough effect; inconclusive means small, poorly fitted or top-dose-only effect; inactive means no such curve, though single readings can be large or run the other way; further: potency means the concentration at half of the fitted maximal effect; the source files actives as falling curves though it sought activators and does not explain the sign; nearly all actives have a fitted effect of over 65% in size
Target sequence (P80244 whole entry, looked up): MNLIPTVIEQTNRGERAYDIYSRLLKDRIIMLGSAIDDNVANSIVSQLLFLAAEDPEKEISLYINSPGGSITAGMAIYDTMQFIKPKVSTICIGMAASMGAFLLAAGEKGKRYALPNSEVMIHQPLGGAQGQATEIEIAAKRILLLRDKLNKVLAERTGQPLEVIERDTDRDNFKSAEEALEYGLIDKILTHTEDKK
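ClpP 10 microg/mL final, pH 8 Tris/KCl buffer with BSA, glycerol, Tween-20; compound pinned in; FRET-FV substrate; RT 20 min; Ex320/Em430; ΔFRET vs ADEP 5.8 microM, DMSO, no enzyme.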
D3 ag: qHTS of D3 Dopamine Receptor Agonist: qHTS | D(3) dopamine receptor (Homo sapiens), P35462 | D3R DiscoveRx beta-arrestin cells, luminescence, 90 min | max activation, % | hit rate 0.58% among 410,000; in the data active means max activation above about 30%; further: 0% is about no effect
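Agonist mode: compounds and dopamine controls were applied to plated cells for 90 min at 37 degrees C after an overnight attachment at 1500 cells/well. Luminescent read-out followed 30 - 60 minutes at room temperature with DiscoveRx detection reagent.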
GLP-1R inv ag: qHTS of GLP-1 Receptor Inverse Agonists (Inhibition Mode). Glucagon-like peptide 1 receptor (Homo sapiens), P43220. HEK293 GLP-1R CRE-luciferase, luminescence, 24 h; GLP-1R form is constitutively active. Potency, µM (titrated, usually from 38.3 µM), for the others: top-dose activity change, negative = inhibition, actives largely listed as inhibitors. hit rate 1.6% among 410,000; further: potency means the concentration at half of the fitted maximal effect; on the % scale 0 is the no-effect control and ±100 the full control effect; nearly all actives have a fitted effect of over 55% in size
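Seeding at 200 cells/uL, 12 h culture, 24 hr compound treatment, then luciferase reagent and a luminescence read; cells are HEK293 stably expressing a constitutively active GLP-1R plus cAMP-responsive luciferase.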
An asterisk follows results filed as active. Unless noted, the call rests on the fitted dose curve; in most records, active means well fitted curve in the direction sought with a large enough effect; inconclusive means small, poorly fitted or top-dose-only effect, or another doubt; inactive means no such curve, though single readings can be large; an effect the other way counts as inactive or inconclusive.

`COc1ccccc1/C=C/CN1CCCC(CCC(=O)NCc2ccc(F)c(F)c2)C1` (stereo unspecified) gave DRD3 antagonist -66.2*, GLP1R ag -2.1%, GLP1R cytotox -23.2%, D3 ag -18.1 and GLP-1R inv ag inconclusive.
For CCN(CC)CCSc1nnc2c3cc(C)ccc3n(Cc3ccccc3)c2n1 the results were DRD3 antagonist -28.7, GLP1R ag 24.2%, GLP1R cytotox inconclusive, D3 ag -18.8 and GLP-1R inv ag 12.6µM*.
For C=CCN(c1ccccc1OC)S(=O)(=O)c1cccc(C(=O)OCC(=O)c2c[nH]c3ccccc23)c1 the results were DRD3 antagonist 4.0, GLP1R ag -12.6%, GLP1R cytotox inconclusive, ClpP mod -3.5%, D3 ag 6.3 and GLP-1R inv ag 5.01µM*.
For COc1cccc(CNCCCSc2nnnn2C)c1 the results were GLP1R cytotox 0.5%, ClpP mod -2.7%, D3 ag -29.6 and GLP-1R inv ag 3.5%.
`CCOc1ccc(CCNC(=O)Cc2ccc(NC(=O)N3CCSc4ncccc43)cc2)cc1` gave GLP1R cytotox 0.3%, ClpP mod -13.3%, D3 ag 0.4 and GLP-1R inv ag -7.2%.
For COCCN1Cc2cccc(C(=O)N3CCN(c4cc(C)ccc4C)CC3)c2C1=O the results were DRD3 antagonist 3.0, GLP1R ag 5.6%, GLP1R cytotox -1.9%, ClpP mod -1.3%, D3 ag 1.6 and GLP-1R inv ag -16.4%.
CCn1c(CNc2ccc(Cl)cc2)nnc1SCC(=O)NCc1ccccc1 was read as DRD3 antagonist -17.2, GLP1R ag 3.0%, GLP1R cytotox -19.6%, ClpP mod 1.0%, D3 ag 18.4 and GLP-1R inv ag inconclusive.
For CC(C)Sc1nc2sc3c(c2c2nnc(SCC(=O)NCc4ccco4)n12)CCCC3 the results were DRD3 antagonist -1.6, GLP1R ag 0.1%, GLP1R cytotox -10.1%, ClpP mod 31.6µM*, D3 ag 2.3 and GLP-1R inv ag inconclusive.
For CSc1ccc(CN2CCC(C)(Oc3cccc(F)c3)C2)cc1 (stereo unspecified) the results were DRD3 antagonist -91.9*, GLP1R ag 14.9%, GLP1R cytotox 11.7%, ClpP mod -2.1%, D3 ag -21.9 and GLP-1R inv ag -23.5%.
COc1ccc(-n2nc(C(=O)NCCc3cccc(C)c3)c3c4ccccc4n(C)c3c2=O)cc1Cl was read as GLP1R cytotox 0.9%, ClpP mod -12.9%, D3 ag -7.0 and GLP-1R inv ag 2.1%.
For Cc1nn(-c2ccccc2)c(Cl)c1C(=O)Nc1nnc(C2CCCCC2)s1 the results were DRD3 antagonist 9.6, GLP1R ag -4.9%, GLP1R cytotox -7.5%, ClpP mod -2.4%, D3 ag 7.8 and GLP-1R inv ag 8.91µM*.
Screening O=C(NCCN1CCOCC1)N1c2ccccc2Sc2ccccc21 returned DRD3 antagonist -53.1*, GLP1R ag 4.9%, GLP1R cytotox -0.7%, ClpP mod -0.2%, D3 ag -16.8 and GLP-1R inv ag -17.2%.
For CC[C@@H]1C(c2ccccc2)=NN(c2ccc(Br)cc2)[C@H]1C(=O)N1CCOC1=O the results were DRD3 antagonist 0.0, GLP1R ag 1.0%, GLP1R cytotox 49.8%, ClpP mod 5.3%, D3 ag -17.3 and GLP-1R inv ag inconclusive.
For COc1ccc(C(C(=O)NC2CCCC2)N(Cc2ccccc2)C(=O)c2nsc(Cl)c2Cl)cc1 (stereo unspecified) the results were DRD3 antagonist 0.4, GLP1R ag -2.3%, GLP1R cytotox -19.8%, ClpP mod -3.6%, D3 ag -7.3 and GLP-1R inv ag inconclusive.
`N#CC(c1ccc([N+](=O)[O-])cc1)C(CC(=O)c1ccccc1)c1ccccc1` (stereo unspecified) gave DRD3 antagonist -24.2, GLP1R ag 9.3%, GLP1R cytotox 3.7%, D3 ag -5.2 and GLP-1R inv ag 11.2µM*.
For COc1cc(OC)c(NC(=O)c2c(N3CCCC3=O)c3cc(C)ccc3n2C)cc1Cl the results were GLP1R cytotox 6.6%, ClpP mod -3.0%, D3 ag 9.1 and GLP-1R inv ag 11.8%.
Screening Cc1ccc(N(C)S(=O)(=O)c2ccc(-c3coc(C)n3)cc2)cc1 returned GLP1R ag 10.2%, GLP1R cytotox 3.0%, ClpP mod 3.9%, D3 ag 5.6 and GLP-1R inv ag -12.0%.
CC(CN1CCOCC1)OC(=O)C(C)(c1ccccc1)c1ccccc1 (stereo unspecified) was read as DRD3 antagonist inconclusive, GLP1R ag 9.2%, GLP1R cytotox 58.0%, ClpP mod -1.7%, D3 ag -6.1 and GLP-1R inv ag inconclusive.
COc1ccc(C(C(=O)NC2CCCC2)N(C(=O)c2ccoc2C)c2cc(C)cc(C)c2)cc1 (stereo unspecified) was read as DRD3 antagonist inconclusive, GLP1R ag -7.8%, GLP1R cytotox -21.2%, ClpP mod 1.3%, D3 ag -12.4 and GLP-1R inv ag 0.0%.
For COC(=O)c1ccc(C)c(NC(=O)CCSc2ccc(Cl)cc2)c1 the results were DRD3 antagonist 0.5, GLP1R ag -0.3%, GLP1R cytotox -8.9%, ClpP mod 0.7%, D3 ag 1.0 and GLP-1R inv ag inconclusive.
`O=[N+]([O-])c1ccc(N/N=C/c2cccc(O)c2O)cc1` gave DRD3 antagonist -50.3*, GLP1R ag 15.8%, GLP1R cytotox inconclusive, D3 ag 1.4 and GLP-1R inv ag -29.0%.
Screening CCCCn1c(N)c(N(CCC(C)C)C(=O)c2[nH]c(C)c(C(=O)OCC)c2C)c(=O)[nH]c1=O returned DRD3 antagonist 6.4, GLP1R ag -2.1%, GLP1R cytotox -10.3%, ClpP mod 17.8µM*, D3 ag -10.4 and GLP-1R inv ag 12.1%.
S=c1[nH]nc(Cc2sc(-c3ccccc3)nc2-c2ccccc2)o1 was read as DRD3 antagonist -67.0*, GLP1R ag -7.6%, GLP1R cytotox -13.6%, ClpP mod -13.8%, D3 ag 4.0 and GLP-1R inv ag inconclusive.
`O=C(NCc1ccc(-c2csnn2)cc1)c1cc(Cl)cc(Cl)c1` gave DRD3 antagonist 0.0, GLP1R ag 4.5%, GLP1R cytotox 1.0%, D3 ag -5.9 and GLP-1R inv ag 3.1%.

High-throughput results (PubChem)
